High-throughput results (PubChem)
A selection: hits, their analogues and other compounds. The true share with any hit is near 3.5%.
GPR151 activ – activates the human receptor GPR151; activation, % at 11.2 µM; PathHunter beta-arrestin GPR151 cells, luminescence; AID 1508602; 1% of 650,000 active; in the data active means activation above about 4.9%;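 further: 0% = median of compound wells and 100% = cells with positive control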
MITF primary – blocks human microphthalmia-associated transcription factor; AlphaScreen MITF homodimerization, bead proximity signal; 0.91% of 650,000 active; O75030; inhibition, % at 2.6 µM; in the data active means inhibition above about 50%;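 further: 0% = vehicle wells with protein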
Target sequence (O75030 whole entry, looked up): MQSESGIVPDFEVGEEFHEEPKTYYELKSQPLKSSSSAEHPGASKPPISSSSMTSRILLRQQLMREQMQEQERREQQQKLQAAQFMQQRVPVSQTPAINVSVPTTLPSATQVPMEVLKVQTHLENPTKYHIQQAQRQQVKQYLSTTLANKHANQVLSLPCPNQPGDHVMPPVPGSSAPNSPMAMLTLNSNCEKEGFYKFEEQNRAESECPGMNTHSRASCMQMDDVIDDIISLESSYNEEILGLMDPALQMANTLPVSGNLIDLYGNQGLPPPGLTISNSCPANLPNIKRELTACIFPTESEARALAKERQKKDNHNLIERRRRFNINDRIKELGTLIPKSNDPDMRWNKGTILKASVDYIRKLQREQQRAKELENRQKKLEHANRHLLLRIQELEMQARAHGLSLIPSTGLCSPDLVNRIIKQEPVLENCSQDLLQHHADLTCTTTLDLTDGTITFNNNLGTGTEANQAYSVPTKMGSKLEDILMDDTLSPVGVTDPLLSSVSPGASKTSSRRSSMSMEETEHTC
TEAD-YAP inh – TEAD-YAP interaction inhibition | 1.4% of 640,000 active | AID 1259422 | inhibition, % at 9.12 µM | HEK-TIYL cells, TEAD-Gal4/YAP UAS-luciferase luminescence; in the data active means inhibition above about 32%;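 further: 0% = median of test compound wells and 100% = reference inhibitor wells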
FBW7 activator – human FBW7 E3 ligase activation, primary screen | Q969H0 | AlphaScreen FBW7–phospho-cyclin E peptide binding, activator screen | 0.13% of 650,000 active | normalized activity (activation), % at 26.1 µM; in the data active means normalized activity above about 1.9%;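 further: purified mutant Fbw7 with reduced substrate affinity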
Starred values were filed as active, the others as inactive; ! = a repeat was not active.

`CCCN(CCC)c1ncnc(N)c1[N+](=O)[O-]` gave GPR151 activ -2, MITF primary -11, TEAD-YAP inh 61* and FBW7 activator 0.
`O=C(N1CCN(c2ccccc2F)CC1)N1c2ccccc2Sc2ccccc21` gave GPR151 activ 2, MITF primary 11, TEAD-YAP inh 64* and FBW7 activator 0.
Screening O=C1CSC(=O)N1CC(O)CCl (stereo not drawn) returned GPR151 activ 0, MITF primary 2, TEAD-YAP inh 0 and FBW7 activator 0.
Screening CCNc1nc(NCC)n2c(SCC(=O)c3ccc(OC)c(OC)c3)nnc2n1 returned GPR151 activ 2, MITF primary 69*, TEAD-YAP inh 7 and FBW7 activator -1.
For Cc1nc2ncnn2c(N2CCC(C(=O)Nc3ccc(Cl)cc3)CC2)c1C the results were GPR151 activ 1, MITF primary -4, TEAD-YAP inh 3 and FBW7 activator 0.
For O=C(Nc1ccncc1)c1ccc(COc2ccccc2Cl)cc1 the results were GPR151 activ -4, MITF primary 16, TEAD-YAP inh 60* and FBW7 activator 1.
Cc1ccc(-c2n[nH]c(=S)n2/N=C\c2ccc(O)c(O)c2)cc1 was read as GPR151 activ 0, MITF primary -66, TEAD-YAP inh -11 and FBW7 activator 0.
Cc1cc(Nc2[nH]nc(N=CN(C)C)c2C#N)ccc1F was read as GPR151 activ 1, MITF primary 2, TEAD-YAP inh -52 and FBW7 activator 1.
Screening c1ccc(CNc2ccc3ncc(-c4ccco4)n3n2)nc1 returned GPR151 activ 0, MITF primary -11, TEAD-YAP inh 53* and FBW7 activator -1.
Screening CC1CC(C)CN(c2ncnc3c2cnn3-c2ccc(Cl)cc2)C1 (stereo not drawn) returned GPR151 activ 1, MITF primary -12, TEAD-YAP inh 34* and FBW7 activator 0.
For CCc1ccc2oc(-c3ccc(NC(C)=O)cc3)nc2c1 the results were GPR151 activ 1, MITF primary 6, TEAD-YAP inh -70 and FBW7 activator 1.
For COc1ccccc1NC(=O)c1c(NC(=O)CCC(=O)O)sc2c1CCC(C(C)(C)C)C2 (stereo not drawn) the results were GPR151 activ 1, MITF primary -11, TEAD-YAP inh -4 and FBW7 activator 0.
`NNC(=O)c1cc(-c2ccc(O)cc2)nc2ccc(Br)cc12` gave GPR151 activ 1, MITF primary 3, TEAD-YAP inh 4 and FBW7 activator 0.
C=CCNC(=O)C(C)N(c1ccc(C)cc1)S(C)(=O)=O (stereo not drawn) was read as GPR151 activ -2, MITF primary 0, TEAD-YAP inh 5 and FBW7 activator 0.
`Cn1cccc1C(=O)NC(=O)COC(=O)c1cc(-c2ccco2)nc2ccccc12` gave GPR151 activ 3, MITF primary 77*, TEAD-YAP inh -4 and FBW7 activator 0.
`CCOc1ccccc1OCC(=O)N/N=C(\CCC(=O)O)c1ccccc1` gave GPR151 activ 0, MITF primary -5, TEAD-YAP inh 59* and FBW7 activator 0.
Screening Nc1nc(NCCOc2ccccc2)cc(-c2ccccc2)n1 returned GPR151 activ 1, MITF primary 19, TEAD-YAP inh 41* and FBW7 activator 0.
Screening CC(C)(C)c1ccc(OCC(=O)Nc2ncn[nH]2)c(Br)c1 returned GPR151 activ -1, MITF primary 10, TEAD-YAP inh 7 and FBW7 activator 1.
COc1ccc2c(c1)CC(c1nc3cc(-c4cn[nH]c4C)ccc3c(=O)[nH]1)CO2 (stereo not drawn) was read as GPR151 activ 1, MITF primary 10, TEAD-YAP inh 40* and FBW7 activator 0.
Screening O=C(O)c1ccc([N+](=O)[O-])c2c1NC(c1ccc([N+](=O)[O-])cc1)C1CC=CC21 (stereo not drawn) returned GPR151 activ 0, MITF primary 85*, TEAD-YAP inh 6 and FBW7 activator -1.
Screening CC(=NCCNc1ccc(Cl)nc1)NC#N returned GPR151 activ 1, MITF primary 10, TEAD-YAP inh 0 and FBW7 activator 0.
For Cc1cc(F)ccc1S(=O)(=O)NCC(c1ccsc1)N1CCOCC1 (stereo not drawn) the results were GPR151 activ -2, MITF primary 9, TEAD-YAP inh 11 and FBW7 activator 0.
Screening O=C(/C=C/c1cccs1)Nc1cc([N+](=O)[O-])ccc1Cl returned GPR151 activ 1, MITF primary 15, TEAD-YAP inh -1 and FBW7 activator 0.
For CCCNc1nc(-c2cccc(C(C)=O)c2)nc2c1ncn2C1CCCCC1 the results were GPR151 activ 2, MITF primary -4, TEAD-YAP inh -15 and FBW7 activator 0.
Screening CCN1/C(=C/C(C)=O)Sc2ccc(OC)cc21 returned GPR151 activ -1, MITF primary 18, TEAD-YAP inh 32*! and FBW7 activator 0.
For c1ccc2sc(N3CCN(c4nc5cc6c(cc5s4)OCCO6)CC3)nc2c1 the results were GPR151 activ 0, MITF primary 8, TEAD-YAP inh 1 and FBW7 activator 0.
`CC(C)c1ccc(-c2c(C#N)c(N)nc3sc(C(=O)Nc4ccc(Cl)cc4)c(N)c23)cc1` gave GPR151 activ 0, MITF primary 3, TEAD-YAP inh 1 and FBW7 activator 0.
CCCNC(=O)c1cnc(-c2ccc(N3CCOCC3)nc2)s1 was read as GPR151 activ 0, MITF primary 1, TEAD-YAP inh 0 and FBW7 activator 0.
Screening Cc1n(Cc2cccc(Cl)c2)cc[n+]1C returned GPR151 activ 1, MITF primary 14, TEAD-YAP inh 2 and FBW7 activator 0.
`CC1CN(Cc2ccc(Cl)cc2)CC(C)O1` (stereo not drawn) gave GPR151 activ 1, MITF primary 37, TEAD-YAP inh 0 and FBW7 activator 0.
O=C1CC(N2CCCCC2)C(=O)N1c1cc(Cl)cc(Cl)c1 (stereo not drawn) was read as GPR151 activ 4, MITF primary -7, TEAD-YAP inh 46* and FBW7 activator 0.
O=C(Nc1ccc(I)cc1)c1cc([N+](=O)[O-])ccc1Cl was read as GPR151 activ -1, MITF primary -18, TEAD-YAP inh 38* and FBW7 activator 0.
`O=C(O)c1ccc2c(c1)C1C=CCC1C(c1ccc(F)cc1)N2` (stereo not drawn) gave GPR151 activ 2, MITF primary 30, TEAD-YAP inh 0 and FBW7 activator -1.
For O=C(O)Cn1cnc2sc3c(c2c1=O)CCC3 the results were GPR151 activ -1, MITF primary 30, TEAD-YAP inh 1 and FBW7 activator -1.
`COCCN=C1NN=C(c2ccc(C)cc2)CS1` gave GPR151 activ 1, MITF primary -1, TEAD-YAP inh -25 and FBW7 activator 0.
For Cc1ccc2nc3c(cc(C(N)=O)c(=N)n3CCc3ccccc3)c(=O)n2c1 the results were GPR151 activ -1, MITF primary 5, TEAD-YAP inh 39* and FBW7 activator 0.
`Cc1cc(Cl)c(S(=O)(=O)N2CCSCC2)cc1OCC(=O)NC1CCCCC1` gave GPR151 activ -2, MITF primary 11, TEAD-YAP inh 38* and FBW7 activator 1.
